High-throughput results from PubChem.
Most compounds without a hit are left out; they make up all but 2.1% or so of the library.
ROS inducer: raises reactive oxygen species in U2OS cancer cells | U2OS ROS induction, H2DCF-DA fluorescence | ROS induction (% of piperlongumine), % at 10 µM | hit rate 2% among 46,000 | AID 624156; in the data active = ROS induction above about 79%, passing the limit was not always enough;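 note: 0% = DMSO vehicle median and 100% = reference compound median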
YB-1 expr inh: YB-1 expression inhibition | U2OS, qRT-PCR YB-1 vs CDIP delta delta Cp, 16 h; stronger effect = higher value; zero = DMSO, each unit about twofold | delta delta Cp (YB-1 minus CDIP) (test concentration not listed) | hit rate 0.37% among 30,000;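 active = delta delta Cp rounded down to an integer at or above 3, about 3 SD of DMSO wells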;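 note: higher means less YB-1 transcript or more CDIP transcript relative to DMSO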
An asterisk follows results filed as active; ? = inconclusive; . = no result shown.

SMILES	ROS inducer	YB-1 expr inh
Cc1noc(C)c1S(=O)(=O)Nc1ccc2c(c1)C(=O)N([C@H](C)CO)C[C@H](C)[C@@H](CN(C)Cc1ccc(Cl)c(Cl)c1)O2	72	-0.026
C=CCNC(=O)[C@@H]1[C@H]2C(=O)O[C@H](c3ccccc3)[C@H](c3ccccc3)N2[C@H](c2ccccc2OCCO)[C@@]12C(=O)N(C(=O)OCCOC)c1ccc(C#CC3(O)CCCCCC3)cc12	98*	-0.13
CS(=O)(=O)NC(c1ccccc1)c1ccccc1	-12	.
C[C@@H]1CCCCO[C@@H](CN(C)S(=O)(=O)c2ccc(Cl)cc2)[C@@H](C)CN([C@H](C)CO)C(=O)c2cc(NS(=O)(=O)c3ccc(Cl)cc3)ccc2O1	?	-0.85
CCN(C(=O)c1cccc(C(=O)N(CC)c2ccccc2)c1)c1ccccc1	1	0.31
Cc1ccc(S(=O)(=O)N(C)C[C@H]2Oc3ccc(NC(=O)Nc4ccc(C(F)(F)F)cc4)cc3CC(=O)N([C@@H](C)CO)C[C@H]2C)cc1	36	0.4
Cc1ccc(SC(=O)c2c(C)noc2-c2cc(C)on2)cc1	109*	.
O=C(NCCC1=CCCCC1)c1sc2ccccc2c1Cl	11	.
N#Cc1c(C(F)(F)F)cc(-c2cccs2)nc1SCC(=O)Nc1ccccc1C(F)(F)F	8	.
C[C@H](CO)N1C[C@H](C)[C@H](CN(C)Cc2ccc(C(=O)Nc3ccccc3N)cc2)Oc2c(NC(=O)Nc3ccc(F)cc3)cccc2C1=O	3	-0.028
O=C(NC1CC1)c1ccc(Cl)cc1Cl	0	.
CCOc1ccc(NC(=S)N2CCn3cccc3C2c2ccc(OC)cc2)cc1 (stereo not given)	9	.
CC(C)NC(=O)Nc1ccc2c(c1)CC(=O)N([C@@H](C)CO)C[C@H](C)[C@H](CN(C)C(=O)Nc1ccccc1)O2	79*	-0.27
CC(C)c1nnc(NC(=O)/C=C/c2ccc3c(c2)OCO3)s1	-10	.
O=C(O)c1cnn2c(C(F)(F)F)cc(-c3ccco3)nc12	-13	.
C=CCNC(=O)[C@H]1[C@@H]2C(=O)O[C@@H](c3ccccc3)[C@@H](c3ccccc3)N2[C@@H](c2ccccc2OCCO)[C@]12C(=O)N(C(=O)OCCOC)c1ccc(C#CCC(C(=O)OC)C(=O)OC)cc12	179*	0.044
Cc1cc(C(=O)Nc2cccc3c2O[C@@H](CN(C)Cc2ccc(Oc4ccccc4)cc2)[C@H](C)CN([C@H](C)CO)C3=O)n(C)n1	106*	-0.21
O=C1CC(c2csc(-c3ccccc3)n2)C2(CCCCC2)O1 (stereo not given)	-4	.
Cc1ccc(S(=O)(=O)N(C)C[C@H]2Oc3ccc(NC(=O)Nc4ccccc4)cc3CC(=O)N([C@@H](C)CO)C[C@@H]2C)cc1	123*	-0.33
Cc1cc2c(cc1S(=O)(=O)N1CC(C)CC(C)C1)OCC(=O)N2 (stereo not given)	85*	.
Cc1ccc(CSc2nc3ccccc3c(=O)n2-c2ccc(C(=O)N3CCOCC3)cc2)cc1	10	.
C[C@@H]1CN([C@@H](C)CO)C(=O)c2cccc(NC(=O)CCCCCC(=O)Nc3ccccc3N)c2O[C@H]1CN(C)Cc1ccc2c(c1)OCO2	105*	-0.36
Cc1cc(C(=O)Nc2cccc3c2O[C@H](CN(C)Cc2ccc(Oc4ccccc4)cc2)[C@H](C)CN([C@@H](C)CO)C3=O)n(C)n1	21	-0.37
Cc1cccc2c1nc1s/c(=C/c3cn[nH]c3-c3ccccc3)c(=O)n12	-11	.
C[C@H]1CN([C@@H](C)CO)C(=O)Cc2cc(NC(=O)c3ccncc3)ccc2O[C@@H]1CN(C)S(=O)(=O)c1ccc(Cl)cc1	24	0.15
SMILES	ROS inducer	YB-1 expr inh
CC(C)[C@@H]1C=C(C(=O)O)O[C@H](OCc2ccc(CO)cc2)C1	6	0.071
Cc1cccc(C)c1NC(=O)C1(N(Cc2ccco2)C(=O)Cc2nc(N)n[nH]2)CCCCC1	10	.
C=C1C(=O)O[C@@H]2[C@H]3O[C@]3(C)CCC=C(C)CC[C@@H]12	101*	-0.063
CC1CCCCN1CCNC(=O)CCc1nnc2n(Cc3ccc(F)cc3)c(=O)c3ccccc3n12 (stereo not given)	-4	.
Cc1ccc(NC(=O)Cn2nc(C)c([N+](=O)[O-])c2C)cc1C	169*	.
C=C1C(=O)O[C@H]2[C@H]1[C@@H](OC(=O)/C(C)=C/C)C(OC(C)=O)/C(C(=O)OC)=C\CC[C@@]1(C)O[C@H]21 (stereo not given in full)	32	-0.27
Cc1ccc(NS(=O)(=O)c2cc(C(=O)Nc3ccccc3C(=O)N3CCCC3)ccc2Cl)cc1C	-6	.
O=c1[nH]cnc2c1sc1nc(N3CCOCC3)c3c(c12)CCCC3	45	.
COc1ccc(-n2c(N)c(-c3nc4ccccc4s3)c3nc(C#N)c(C#N)nc32)cc1	153*	.
O=C1C(Nc2ccccc2)=CC(=O)c2ncccc21	?	3.1*
COc1ccc(C#Cc2cnc3c(c2)C(=O)N([C@H](C)CO)C[C@H](C)[C@H](CN(C)C(=O)NC(C)C)O3)cc1OC	5	0.18
[N-]=[N+]=NCc1ccccc1C[C@]1(C(=O)N2CCCCC2)N=C(c2ccc(OCCCO)cc2)O[C@H]1c1ccccc1	155*	-0.063
C[C@@H]1CCCCO[C@H](CN(C)C(=O)c2ccncc2)[C@@H](C)CN([C@H](C)CO)C(=O)c2cc(NS(=O)(=O)c3ccc(F)cc3)ccc2O1	-2	0.24
COCCOC(=O)N1C(=O)[C@@]2(c3cc(C#CC4(O)CCCCCC4)ccc31)[C@H](C(N)=O)[C@H]1C(=O)O[C@H](c3ccccc3)[C@H](c3ccccc3)N1[C@@H]2c1ccccc1OCCO	31	-0.23
COc1ccc([C@H]2C=C(C(=O)NCc3ccccc3)O[C@@H](OCc3ccc(CO)cc3)C2)cc1	7	3.3*
O=C(O)C1CC=CCC1C(=O)Nc1ccccc1S (stereo not given)	-13	.
COCCOC(=O)N1C(=O)[C@@]2(c3cc(C#CCNC(N)=O)ccc31)[C@H](c1ccccc1OCCO)N1[C@H](c3ccccc3)[C@H](c3ccccc3)OC(=O)[C@H]1[C@@H]2C(N)=O	-4	-0.13
Cc1cc(C)c2cc(C(=O)Nc3ccccc3Cl)[nH]c2c1	-14	.
Cc1cc(C(F)(F)F)c2c(n1)sc1c(=O)[nH]c(C)nc12	95*	-0.0062
C[C@@H]1CCCCO[C@@H](CN(C)Cc2ccccc2)[C@@H](C)CN([C@H](C)CO)C(=O)c2cc(NC(=O)c3ccccc3)ccc2O1	184*	0.084
Cc1ccc(N2C(=O)C(C=NCc3ccc(C(=O)O)cc3)C(=O)NC2=S)cc1 (stereo not given)	-15	.
CSc1nnc2c(n1)OC(C1CC=C(C)CC1)Nc1ccccc1-2 (stereo not given)	103*	-0.086
COc1ccc(NC(=O)N(C)C[C@H]2Oc3ccc(NC(=O)c4ccncc4)cc3CC(=O)N([C@@H](C)CO)C[C@@H]2C)cc1	0	-0.12
